Compound activity deposited in PubChem BioAssay by Buhrlage Lab, Dana-Farber Cancer Institute and Novartis Institutes for BioMedical Research (Cambridge, Mass).
This is a sample that favours compounds with a hit; in the whole collection about 11% have one here.
USP17 block = inhibitors of human USP17 deubiquitinase; Ubiquitin carboxyl-terminal hydrolase 17-like protein 5 (Homo sapiens), A8MUK1; purified USP17, Ub-rhodamine cleavage fluorescence, 3 h; inhibition, % at 50 µM; 47,000 compounds, 6.5% hits
USP28 inh = inhibitors of human USP28 deubiquitinase. purified USP28, Ub-rhodamine cleavage fluorescence, 30 min. inhibition, % at 25 µM. 47,000 compounds, 3% hits. AID 1645857, 2021
Target sequence (Q96RU2 whole entry, looked up): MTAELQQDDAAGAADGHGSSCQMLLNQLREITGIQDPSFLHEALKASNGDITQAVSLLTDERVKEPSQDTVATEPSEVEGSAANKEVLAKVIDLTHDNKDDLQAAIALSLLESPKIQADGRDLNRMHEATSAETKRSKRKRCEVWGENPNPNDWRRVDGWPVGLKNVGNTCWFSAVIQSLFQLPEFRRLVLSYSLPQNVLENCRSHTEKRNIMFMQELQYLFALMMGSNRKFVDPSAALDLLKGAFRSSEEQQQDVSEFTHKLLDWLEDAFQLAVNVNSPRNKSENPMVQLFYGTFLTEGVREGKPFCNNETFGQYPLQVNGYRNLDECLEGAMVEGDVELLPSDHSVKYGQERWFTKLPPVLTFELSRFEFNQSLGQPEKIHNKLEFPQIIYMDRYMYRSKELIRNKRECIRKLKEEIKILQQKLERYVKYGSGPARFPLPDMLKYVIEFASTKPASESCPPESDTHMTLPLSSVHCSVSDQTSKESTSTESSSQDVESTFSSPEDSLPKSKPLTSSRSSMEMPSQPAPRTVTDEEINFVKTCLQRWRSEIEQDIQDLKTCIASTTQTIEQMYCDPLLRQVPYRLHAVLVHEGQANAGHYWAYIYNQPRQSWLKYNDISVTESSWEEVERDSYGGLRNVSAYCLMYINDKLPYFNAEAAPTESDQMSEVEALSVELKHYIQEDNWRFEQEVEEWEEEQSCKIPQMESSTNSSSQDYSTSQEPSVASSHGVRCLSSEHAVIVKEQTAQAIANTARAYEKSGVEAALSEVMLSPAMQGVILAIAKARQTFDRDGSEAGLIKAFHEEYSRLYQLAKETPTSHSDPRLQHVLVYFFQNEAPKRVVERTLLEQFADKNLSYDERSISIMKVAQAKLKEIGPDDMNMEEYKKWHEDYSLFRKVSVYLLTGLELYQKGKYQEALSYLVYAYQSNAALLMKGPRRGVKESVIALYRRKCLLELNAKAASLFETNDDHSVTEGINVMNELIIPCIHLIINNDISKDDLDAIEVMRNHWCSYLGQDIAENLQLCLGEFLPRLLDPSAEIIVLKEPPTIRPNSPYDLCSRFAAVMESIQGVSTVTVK
USP30 block = inhibitors of human USP30 deubiquitinase | Ubiquitin carboxyl-terminal hydrolase 30 (Homo sapiens), Q70CQ3 | purified USP30, Ub-rhodamine cleavage fluorescence | inhibition, % at 25 µM | 47,000 compounds, 5.3% hits | AID 1645860, 2021
The depositor's hits bear a star; i = inactive; · = no result shown. Cut-off read from the data, not from the text of the source: active = inhibition above about 30%; inactive = the rest.

SMILES	USP17 block	USP28 inh	USP30 block
O=C(NC(=O)c1c(F)cccc1Cl)Nc1ccccc1N1CCCCC1	-0.7	6.0	26.7
Cc1ccc(N2C(=O)c3ccccc3C2Nc2ccc(F)cc2)nc1 (centres undefined)	-15.1	-13.4	-19.7
CC1CCN(C(=O)c2cnc3ccccc3c2S(=O)(=O)c2ccc(Cl)cc2)CC1	19.3	20.1	37.8*
Cc1nc(Nc2nnc(C)s2)cc(C2CCCN2Cc2cccnc2)n1 (centres undefined)	0.3	0.0	11.1
O=C(Cc1c(F)cccc1Cl)Nc1ccc2c(c1)OCO2	23.6	10.4	-3.3
Cc1ccc(CNC(=O)C2CCN(C(=O)c3cc(-c4ccncc4)n[nH]3)CC2)o1	4.7	·	·
COc1cccc2sc(N3CCN(c4nc5ccccc5s4)CC3)nc12	77.1*	-8.1	-13.1
O=C(COC(=O)C12CCC(=O)N1c1ccccc1S2)N1CCNC1=O (centres undefined)	-7.7	-6.0	-13.3
O=C(Nc1ccc2c(c1)CCC2)c1cc2ccccc2s1	8.4	33.2*	27.9
N#Cc1ccc(C(=O)Nc2ccc([C@H]3OCC(=O)N[C@@H]3CO)cc2)cc1	32.7*	0.0	34.7*
CC1CCN(Cc2nnc(-c3cn(CC(=O)N4CCCCCC4)c4ccccc34)o2)CC1	-7.7	-12.3	-6.5
O=S(=O)(NC1CC1)c1ccc(S(=O)(=O)N2CCCC3(CCCCC3)C2)cc1	·	4.1	40.8*
O=S(=O)(NCC(O)c1ccccc1)c1ccc(-c2ccccn2)s1 (centres undefined)	-11.7	-5.0	-1.4
O=C(Cc1cccnc1)Nc1ccc(N2CCN(C3CCCC3)C2=O)nc1	2.8	-19.1	-101.0
CN1C(=O)[C@H]2CN(S(C)(=O)=O)C[C@H]2C12CCN(C(=O)NCCc1ccccc1)CC2	-2.9	4.7	1.2
Cc1ccc(N(C(=O)CCCC(=O)Nc2ccccn2)C(C(=O)NC2CCCC2)c2ccc(F)cc2)c(C)c1 (centres undefined)	15.8	0.8	9.2
CN1CCN(CCCNC(=O)c2cc(C(C)(C)C)nn2C)CC1	-3.2	-8.9	-14.9
O=C(COC(=O)C1(c2ccc(Cl)cc2)CCCC1)c1ccc2c(c1)OCCO2	-14.7	-7.1	-20.7
O=C(CCc1c[nH]c2ccccc12)N1CCOCC1c1ccn[nH]1 (centres undefined)	4.1	-13.8	3.2
COc1ccc(-c2nc(Cn3nnc(C(=O)Nc4ccc(C)cc4C)c3N)c(C)o2)cc1	28.9	6.9	57.2*
CCC(CO)Nc1ncnc2c1oc1nc(CC(C)C)c3c(c12)CCC3 (centres undefined)	-15.3	-0.7	8.8
N[C@H](CCCC(=O)O)C(=O)O	-0.4	-1.2	9.8
COc1ccccc1Nc1ncc2c(n1)CC(C)CC2=O (centres undefined)	17.1	17.8	22.7
CC1(C)C[C@@H](O)[C@]2(C)CC[C@]3(C)C(=CCC4[C@@]5(C)CCC(=O)[C@](C)(CO)[C@@H]5CC[C@]43C)[C@@H]2C1 (some centres undefined)	28.0	-2.5	18.0
Cc1cccc(N2CCN(C(=O)c3nnn(-c4ccc(F)cc4)n3)CC2)c1	13.7	56.0*	25.0
SMILES	USP17 block	USP28 inh	USP30 block
Cc1nn2cnnc2c(C)c1CCC(=O)Nc1cccc(Cl)c1	-0.3	-0.2	2.5
Cc1ccc(C(C(=O)NC2CCCCC2)N(C(=O)CCCC(=O)Nc2ccccn2)c2ccc(C)cc2C)cc1 (centres undefined)	48.6*	5.1	26.7
CCOc1ccc2nc(C(=O)NCc3ccc4c(c3)OCO4)cn2n1	31.7*	27.9	41.2*
COc1ccc(CCC(=O)NCCc2c[nH]c3ccc(OC)cc23)cc1	-19.0	-21.2	-41.5
C[C@]12C[C@@H](c3ccccc3)C[C@](CO)(CC[C@@H](NC(=O)c3ccccc3)[C@@H]1O)O2	-1.1	-8.0	0.1
CCn1cc(S(=O)(=O)NCc2ccccc2)c2cccnc21	41.1*	22.2	-25.5
COc1cccc(NC(=O)c2cnc(N3CCCCC3)nc2C)c1	-11.9	23.9	-20.9
COc1ccccc1NC(=O)N1C[C@@H]2c3nccn3-c3ccccc3[C@@H]2C1	-6.9	-1.7	0.6
CC1(C)CC(=O)C2=C(C1)Nc1ccccc1N(Cc1ccccc1)C2c1ccccc1Cl (centres undefined)	28.3	-4.0	1.0
Cc1nc2ccc(C(=O)N3CCCC(c4ccn[nH]4)C3)cc2[nH]1 (centres undefined)	-8.5	-12.1	-21.5
Cc1ccc(C)c2sc(N3CCN(C(=O)CCc4ccccc4)CC3)nc12	5.5	6.8	22.2
Cc1ccc(N(C)S(=O)(=O)c2ccsc2C(=O)NC2CCCC2)cc1	20.0	10.4	29.1
COc1ccc2nc(Nc3nc(-c4cnc(N5CCOCC5)nc4C)cc(=O)[nH]3)nc(C)c2c1	52.0*	1.9	9.8
CCOc1cc(-c2cc3n(c(=N)c2C#N)CCc2cc4c(cc2-3)OCO4)ccc1OC	-131.7	-149.4	i
COc1cccc2c(=O)n(CC(=O)NCc3ccc4c(c3)OCO4)ccc12	-0.9	-2.6	0.2
CCOc1ccccc1CNC(=O)c1ccc(Oc2nccnc2N2CCOCC2)cc1	0.0	10.3	-4.9
Cn1c(CNc2ccc(F)cc2)nnc1SCC(=O)Nc1cccc2ccccc12	0.6	28.7	20.5
Cc1nc(-c2cccnc2)sc1C(=O)N1CCC[C@]2(C)NC(=O)CCC[C@H]12	12.3	10.3	11.5
CC(Nc1cccc(C(F)(F)F)c1)C(=O)Nc1ccc2c(c1)OCO2 (centres undefined)	-8.2	-8.7	-38.5
COc1ccccc1CNc1nc(N2CCN(C)CC2)nc2c1cnn2C	17.5	-17.9	1.2
Cc1ccc(NC(=O)c2cc(-c3ccncc3)n[nH]2)cc1Cl	2.2	36.3*	-0.3
O=C(NCc1ccc(F)cc1)c1cccc(Nc2nc3ccccc3n3cnnc23)c1	71.7*	74.8*	80.3*
Cc1ccc(OCc2nc(C#N)c(N3CCCCC3)o2)cc1	26.4	36.8*	12.3
Cc1cc(Nc2ccc(C(=O)NCc3ccco3)cc2)n2nc(-c3cccnc3)nc2n1	74.7*	11.0	30.3*
O=C1C2CSCN2C(=O)N1c1ccccc1F (centres undefined)	9.5	·	·
CC1=C(c2ccccc2)S(=O)(=O)N(CC(=O)Nc2cccc(C)c2C)C1=O	3.9	7.5	15.5
COc1cnc(CSc2ccccc2)cc1OCC(=O)Nc1ccc(F)cc1	28.9	8.8	43.0*
O=C(c1ccc2c(c1)OCO2)N1CCCC(c2ccc3cn[nH]c3n2)C1 (centres undefined)	-11.2	-12.9	-18.8
Cn1ccnc1CN1CCC2(C/C=C/CNC(=O)c3ccccc3OCCNC2=O)CC1	-8.1	-3.2	-10.3
Cc1cc(-c2cnc(N3CCSCC3)nc2-c2ccoc2)on1	7.0	41.4*	-2.6
